{"source": "PubChem BioAssay (Tox21)", "key": {"[1]": {"experiment": "qHTS assay to identify small molecule agonists of the hypoxia (HIF-1) signaling pathway - cell viability counter screen (AID 1224844; calls by dose curve; note: nearly all actives have a fitted effect of over 50% in size; note: potency is the fitted concentration of half-maximal effect)", "procedure,_shortened": "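Cytotoxicity was measured in parallel with the HRE-driven beta-lactamase readout: after 17 hrs of compound exposure at 37C, HRE-bla ME-180 cells received CellTiter-Glo and luminescence was recorded 30 min later.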"}, "[2]": {"experiment": "qHTS assay to identify small molecule agonists of H2AX (AID 1224845; active = well fitted activation curve with a large enough effect in the signal ratio in the repeat runs, not every such curve was filed as active; the % refers to the signal ratio; note: potency is the fitted concentration of half-maximal effect)", "procedure,_shortened": "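Wild-type CHO-K1 cells, plated overnight, exposed 3hr at 37C to 15 concentrations (0.76% DMSO final). Lysed, then HTRF anti-pH2AX (S139) cryptate and anti-H2AX-d2 antibodies, 24 hr room temperature; 665/620 nm emission read.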"}, "[3]": {"experiment": "qHTS assay to identify small molecule agonists of the hypoxia (HIF-1) signaling pathway (AID 1224846; active = well fitted activation curve with a large enough effect in the signal ratio in the repeat runs, not every such curve was filed as active; the % refers to the signal ratio)", "procedure,_shortened": "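Compounds from the Tox21 10K library, dissolved in DMSO, are tested for induction of a hypoxia response element–controlled beta-lactamase reporter in ME-180 cells. Exposure lasts 17 hrs at 37C after a 5 hr settling period, followed by CCF4-AM FRET substrate.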"}, "[4]": {"experiment": "qHTS assay to identify small molecule agonists of H2AX - cell viability counter screen (AID 1224847; calls by dose curve; note: nearly all actives have a fitted effect of over 30% in size; note: potency is the fitted concentration of half-maximal effect)", "procedure,_shortened": "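Quantitative HTS viability measurement: CHO-K1 wild-type cells in serum (10% FBS) medium, short 3 hr drug exposure at 37C with 0.76% DMSO, CellTiter-Glo luminescent detection.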"}, "[5]": {"experiment": "qHTS RealTime-Glo MT Cell Viability Assay in HepG2 cells - 24 hour (AID 1224867); note: nearly all actives have a fitted effect of over 50% in size", "procedure,_shortened": "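Viability was tracked continuously by NanoLuc luminescence from prosubstrate reduced by living HepG2 cells, at successive time points over 40 h of compound exposure. Cells with reagent were preincubated 5 h at 37 °C before compound addition.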"}, "[6]": {"experiment": "qHTS RealTime-Glo MT Cell Viability Assay in HEK293 cells - 32 hour (AID 1224868); note: nearly all actives have a fitted effect of over 50% in size; note: potency is the fitted concentration of half-maximal effect", "procedure,_shortened": "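Viability tracked continuously by luminescence as live cells reduce a prosubstrate for NanoLuc; HEK293 cells preincubated 5 h, compound-treated at 37 C, and read at 0, 8, 16, 24, 32 and 40 h.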"}, "[7]": {"experiment": "A CellTox Green Cytotoxicity Assay to monitor cytotoxicity in HEK293 cells - 0 hour (AID 1224869); note: nearly all actives have a fitted effect of over 50% in size", "procedure,_shortened": "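Cells (HEK293, 600/well) and dye reagent are dispensed together. After 5 h at 37 C, 23 nL compound is pinned in. Plates stay at 37 C for 40 h with fluorescence read at 0h, 8h, 16h, 24h, 32h and 40h.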"}, "[8]": {"experiment": "qHTS RealTime-Glo MT Cell Viability Assay in HepG2 cells - 40 hour (AID 1224870); note: nearly all actives have a fitted effect of over 50% in size; note: potency is the fitted concentration of half-maximal effect", "procedure,_shortened": "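HepG2 cells (600/well) mixed with RealTime-Glo MT reagent, settled 5 h at 37 C/5% CO2 before compound addition. Nonlytic NanoLuc luminescence from viable-cell prosubstrate reduction read repeatedly during 40 h treatment at 37 C.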"}, "[9]": {"experiment": "qHTS assay to identify small molecule antagonists of the estrogen related receptor (ERR) signaling pathway from Tox21 library (AID 1224848); note: nearly all actives have a fitted effect of over 50% in size; note: potency is the fitted concentration of half-maximal effect", "procedure,_shortened": "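Quantitative high-throughput format: ERR reporter cells (2,000/well) pre-incubated 6 h, treated 18 h at 37 C with compounds in DMSO alongside positive and negative controls, then read by ONE-Glo luminescence.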"}, "[10]": {"experiment": "qHTS assay to identify small molecule agonists of the estrogen related receptor (ERR) signaling pathway from Tox21 library (AID 1224849; calls by dose curve; note: nearly all actives have a fitted effect of over 15% in size)", "settings": "ERR reporter cell line, ONE-Glo luciferase, 18 h; at 92.4 µM (top of the series) unless noted", "procedure,_shortened": "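Cells carrying the ERR reporter were plated and allowed to settle for 6 h, exposed to library compounds for 18 h at 37 C, then lysed with ONE-Glo and luminescence measured.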"}}, "note": "A number with no mark means an inactive call. Records with an inconclusive call do not appear. Entries that show only a call come without a potency. The source made the active and inactive calls. Unless noted, calls come from the whole dose curve; as a rule, active = well fitted curve in the direction sought with a large enough effect in the repeat runs; inconclusive = weak or mixed curves; inactive = no such curve, though single readings can be large; an effect the other way counts as inactive or inconclusive."}
{"smiles": "O=S(=O)(O)F", "values": [{"measurement": "Potency", "setting": "[1]", "result": "inactive"}, {"measurement": "Potency", "setting": "[2]", "result": "inactive"}, {"measurement": "Potency", "setting": "[3]", "result": "inactive"}, {"measurement": "Potency", "setting": "[4]", "result": "inactive"}, {"measurement": "Potency", "setting": "[5]", "result": "inactive"}, {"measurement": "Potency", "setting": "[6]", "result": "inactive"}, {"measurement": "Potency", "setting": "[7]", "result": "inactive"}, {"measurement": "Potency", "setting": "[8]", "result": "inactive"}]}
{"smiles": "CC(C)Br", "values": [{"measurement": "Potency", "setting": "[1]", "result": "inactive"}, {"measurement": "Potency", "setting": "[2]", "result": "inactive"}, {"measurement": "Potency", "setting": "[3]", "result": "inactive"}, {"measurement": "Potency", "setting": "[4]", "result": "inactive"}, {"measurement": "Potency", "setting": "[5]", "result": "inactive"}, {"measurement": "Potency", "setting": "[6]", "result": "inactive"}, {"measurement": "Potency", "setting": "[7]", "result": "inactive"}, {"measurement": "Potency", "setting": "[8]", "result": "inactive"}]}
{"smiles": "CC#C[C@]1(O)CC[C@H]2[C@@H]3C[C@H](C)C4=CC(=O)CC[C@]4(C)[C@H]3CC[C@@]21C", "values": [{"measurement": "Potency", "setting": "[1]", "result": "inactive"}, {"measurement": "Potency", "setting": "[2]", "result": "7.8 µM (active)"}, {"measurement": "Potency", "setting": "[3]", "result": "inactive"}, {"measurement": "Potency", "setting": "[4]", "result": "inactive"}, {"measurement": "Potency", "setting": "[5]", "result": "inactive"}, {"measurement": "Potency", "setting": "[7]", "result": "inactive"}, {"measurement": "Potency", "setting": "[8]", "result": "inactive"}]}
{"smiles": "O=[N+]([O-])[O-].[Tl+]", "values": [{"measurement": "Potency", "setting": "[1]", "result": "inactive"}, {"measurement": "Potency", "setting": "[2]", "result": "inactive"}, {"measurement": "Potency", "setting": "[3]", "result": "inactive"}, {"measurement": "Potency", "setting": "[4]", "result": "inactive"}, {"measurement": "Potency", "setting": "[5]", "result": "inactive"}, {"measurement": "Potency", "setting": "[7]", "result": "inactive"}]}
{"smiles": "Cc1c([N+](=O)[O-])c(C)c([N+](=O)[O-])c(C(C)(C)C)c1[N+](=O)[O-]", "values": [{"measurement": "Potency", "setting": "[1]", "result": "24.5 µM (active)"}, {"measurement": "Potency", "setting": "[2]", "result": "inactive"}, {"measurement": "Potency", "setting": "[3]", "result": "inactive"}, {"measurement": "Potency", "setting": "[9]", "result": "inactive"}, {"measurement": "activity change, positive = activation", "setting": "[10]", "result": -4.01, "unit": "%"}, {"measurement": "Potency", "setting": "[5]", "result": "inactive"}, {"measurement": "Potency", "setting": "[6]", "result": "inactive"}, {"measurement": "Potency", "setting": "[7]", "result": "inactive"}, {"measurement": "Potency", "setting": "[8]", "result": "inactive"}]}
{"smiles": "CC(C)C(Br)C(=O)NC(N)=O", "note": "(stereo unspecified)", "values": [{"measurement": "Potency", "setting": "[1]", "result": "inactive"}, {"measurement": "Potency", "setting": "[2]", "result": "inactive"}, {"measurement": "Potency", "setting": "[3]", "result": "inactive"}, {"measurement": "Potency", "setting": "[4]", "result": "inactive"}, {"measurement": "Potency", "setting": "[5]", "result": "inactive"}, {"measurement": "Potency", "setting": "[6]", "result": "inactive"}, {"measurement": "Potency", "setting": "[7]", "result": "inactive"}, {"measurement": "Potency", "setting": "[8]", "result": "inactive"}]}
{"smiles": "CC(=O)[O-].CC(=O)[O-].O.O.O.[Pb+2]", "values": [{"measurement": "Potency", "setting": "[1]", "result": "inactive"}, {"measurement": "Potency", "setting": "[2]", "result": "inactive"}, {"measurement": "Potency", "setting": "[3]", "result": "inactive"}, {"measurement": "Potency", "setting": "[4]", "result": "inactive"}, {"measurement": "Potency", "setting": "[5]", "result": "inactive"}, {"measurement": "Potency", "setting": "[7]", "result": "inactive"}]}
{"smiles": "Cc1ccc(C)c2ccccc12", "values": [{"measurement": "Potency", "setting": "[1]", "result": "inactive"}, {"measurement": "Potency", "setting": "[2]", "result": "inactive"}, {"measurement": "Potency", "setting": "[3]", "result": "inactive"}, {"measurement": "Potency", "setting": "[4]", "result": "inactive"}, {"measurement": "Potency", "setting": "[5]", "result": "inactive"}, {"measurement": "Potency", "setting": "[6]", "result": "inactive"}, {"measurement": "Potency", "setting": "[8]", "result": "inactive"}]}
{"smiles": "CCCCC(CC)COC(=O)c1ccccc1C(=O)OCC(CC)CCCC", "note": "(stereo unspecified)", "values": [{"measurement": "Potency", "setting": "[1]", "result": "inactive"}, {"measurement": "Potency", "setting": "[2]", "result": "inactive"}, {"measurement": "Potency", "setting": "[3]", "result": "inactive"}, {"measurement": "Potency", "setting": "[4]", "result": "inactive"}, {"measurement": "Potency", "setting": "[5]", "result": "inactive"}, {"measurement": "Potency", "setting": "[6]", "result": "inactive"}, {"measurement": "Potency", "setting": "[8]", "result": "inactive"}]}
{"smiles": "[O]=[Cr][O][Cr]=[O]", "values": [{"measurement": "Potency", "setting": "[1]", "result": "inactive"}, {"measurement": "Potency", "setting": "[2]", "result": "inactive"}, {"measurement": "Potency", "setting": "[3]", "result": "inactive"}, {"measurement": "Potency", "setting": "[4]", "result": "inactive"}, {"measurement": "Potency", "setting": "[5]", "result": "inactive"}, {"measurement": "Potency", "setting": "[6]", "result": "inactive"}, {"measurement": "Potency", "setting": "[7]", "result": "inactive"}, {"measurement": "Potency", "setting": "[8]", "result": "inactive"}]}
{"smiles": "[Cl-].[Cl-].[Sn+2]", "values": [{"measurement": "Potency", "setting": "[1]", "result": "inactive"}, {"measurement": "Potency", "setting": "[2]", "result": "inactive"}, {"measurement": "Potency", "setting": "[3]", "result": "inactive"}, {"measurement": "Potency", "setting": "[4]", "result": "inactive"}, {"measurement": "Potency", "setting": "[5]", "result": "inactive"}, {"measurement": "Potency", "setting": "[7]", "result": "inactive"}, {"measurement": "Potency", "setting": "[8]", "result": "inactive"}]}
{"smiles": "CCN1CCC2(CC1)COc1cc3c(cc12)N(C(=O)c1ccc(-c2ccc(-c4nnc(C)o4)cc2C)cc1)CC3", "values": [{"measurement": "Potency", "setting": "[1]", "result": "20.2 µM (active)"}, {"measurement": "Potency", "setting": "[2]", "result": "inactive"}, {"measurement": "Potency", "setting": "[4]", "result": "104 µM (active)"}, {"measurement": "Potency", "setting": "[9]", "result": "10 µM (active)"}, {"measurement": "activity change, positive = activation", "setting": "[10]", "result": -74.2, "unit": "%"}, {"measurement": "Potency", "setting": "[6]", "result": "11.3 µM (active)"}, {"measurement": "Potency", "setting": "[7]", "result": "inactive"}, {"measurement": "Potency", "setting": "[8]", "result": "45.2 µM (active)"}]}
{"smiles": "C[C@]12CC[C@H]3[C@@H](CCC4=CC(=O)CC[C@@H]43)[C@@H]1CC[C@@H]2OC(=O)CCc1ccco1", "values": [{"measurement": "Potency", "setting": "[1]", "result": "inactive"}, {"measurement": "Potency", "setting": "[2]", "result": "inactive"}, {"measurement": "Potency", "setting": "[3]", "result": "inactive"}, {"measurement": "Potency", "setting": "[5]", "result": "inactive"}, {"measurement": "Potency", "setting": "[6]", "result": "inactive"}, {"measurement": "Potency", "setting": "[8]", "result": "inactive"}]}
{"smiles": "O=C(NC(=O)c1c(F)cccc1F)Nc1ccc(Oc2ccc(C(F)(F)F)cc2Cl)cc1F", "values": [{"measurement": "Potency", "setting": "[1]", "result": "inactive"}, {"measurement": "Potency", "setting": "[2]", "result": "inactive"}, {"measurement": "Potency", "setting": "[3]", "result": "inactive"}, {"measurement": "Potency", "setting": "[5]", "result": "inactive"}, {"measurement": "Potency", "setting": "[6]", "result": "43.6 µM (active)"}, {"measurement": "Potency", "setting": "[8]", "result": "inactive"}]}
